Experiment [1] is described as follows: ATG_CRE_CIS: Attagene CIS-FACTORIAL HepG2 Assay for human cAMP Responsive Element (CRE) binding protein 3 (AID 2282926). The note with it: HepG2 CRE cis-reporter, Attagene multiplexed mRNA; actives raise or lower the signal. Summed up: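 Assay format: transient reporter transfection of HepG2, 24 h treatment, total RNA isolation with DNase I step. Reporter abundance read by fluorescence after PCR and capillary separation; DMSO-normalised gain or loss fitting.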

For experiment [2], the target named is CCAAT/enhancer-binding protein beta (Homo sapiens) (UniProt P17676). The experiment in a line: ATG_C_EBP_CIS: Attagene CIS-FACTORIAL HepG2 Assay for human CCAAT/Enhancer Binding Protein (C/EBP) beta (AID 2282927). The note with it: HepG2 Attagene cis-factorial transcription factor reporter; actives raise or lower the signal. In a few lines:
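HepG2, transient MRTU transfection, 24 h treatment. RT-PCR plus CE fluorescence; DMSO negative control, bidirectional fit.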

A short description of experiment [3]: ATG_CMV_CIS: Attagene CIS-FACTORIAL HepG2 Assay for human CMV (Internal Marker) (AID 2282928).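 Further: endpoint acts as a background internal control marker rather than a target.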 The note with it: HepG2 CMV promoter reporter, transcription factor profiling; actives raise or lower the signal. In a few lines: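 24 h chemical treatment, HepG2 with transient multi-reporter transfection; RNA → oligo(dT) RT → PCR → 6-FAM extension → HpaI digest → CE fluorescence. Bidirectional fit, DMSO negative control.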

Experiment [4] can be described thus: ATG_DR4_LXR_CIS: Attagene CIS-FACTORIAL HepG2 Assay for human Liver X Receptor (LXR), DR4 submotif (AID 2282929). The note with it: HepG2 Attagene DR4 cis-reporter, mRNA transcription; actives raise or lower the signal. In a few lines:
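HepG2 cells transiently transfected with cis-promoter-driven multiplexed reporter units (DR4 element) were dosed for 24 h. Reporter mRNA was quantified by RT-PCR, fluorescent primer extension, HpaI digestion and capillary electrophoresis; bidirectional fitting versus DMSO baseline.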

The target of experiment [5] is Aryl hydrocarbon receptor (Homo sapiens) (UniProt P35869). Briefly: ATG_Ahr_CIS: Attagene CIS-FACTORIAL HepG2 Assay for human Aryl Hydrocarbon Receptor (Ahr) (AID 2282930). The note with it: HepG2 AhR cis-factorial reporter transcription; actives raise or lower the signal. In a few lines:
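Endogenous factor activity is tracked through cis-promoter reporter units transfected into HepG2 cells. Transcript levels at 24 h are read by fluorescent RT-PCR and capillary electrophoresis, with activity in either direction scored relative to DMSO.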

A short description of experiment [6]: ATG_AP_1_CIS: Attagene CIS-FACTORIAL HepG2 Assay for human Activator Protein 1 (AP-1) (AID 2282931). Particulars: HepG2 Attagene cis-factorial AP-1 reporter mRNA; actives raise or lower the signal. Summed up: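 HepG2 cells transiently transfected with cis-element-driven multiplex reporter units; 24 h compound exposure. Reporter mRNA quantified by RT-PCR, FAM-labelled fragments resolved by capillary electrophoresis; bidirectional fit versus DMSO baseline.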

Experiment [7] in a line: ATG_AP_2_CIS: Attagene CIS-FACTORIAL HepG2 Assay for human Activator Protein 2 (AP-2) (AID 2282932). Particulars: HepG2 AP-2 cis-reporter, Attagene transcription factor profiling; actives raise or lower the signal. In a few lines: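 Liver-derived HepG2 line, cis-reporter system measuring endogenous factors; 24 h dosing; reporter mRNA detected by fluorescent RT-PCR and capillary electrophoresis.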

Experiment [8] in a line: ATG_BRE_CIS: Attagene CIS-FACTORIAL HepG2 Assay for human Bone Morphogenetic Protein (BMP) Response Element (BRE) (AID 2282933). Particulars: HepG2 BMP response element reporter, Attagene transcription factor profiling; actives raise or lower the signal. In a few lines:
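Transient MRTU transfection of human HepG2 liver cells; 24 h compound treatment; total RNA isolated, reverse-transcribed, PCR-amplified, 6-FAM labelled, HpaI-cut, capillary electrophoresis. DMSO = negative control/baseline, bidirectional fit.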

Experiment [9] deals with Retinoic acid receptor alpha (Homo sapiens) (UniProt P10276). The experiment in a line: ATG_DR5_RAR_CIS: Attagene CIS-FACTORIAL HepG2 Assay for human Retinoic Acid Receptor Alpha (RARE), DR5 submotif (AID 2282934).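 On AC50: reporter responds to endogenous RAR alpha beta and gamma in HepG2 not RARA alone.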 Particulars: HepG2 Attagene cis-factorial RARE DR5 reporter, mRNA; actives raise or lower the signal. Summed up:
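After 24 h of chemical exposure, transiently transfected HepG2 cells were lysed for total RNA; the DR5-regulated reporter transcript was quantified via RT-PCR and capillary electrophoresis, with activity fitted bidirectionally against DMSO.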

In experiment [10] the target is Transcription factor E2F1 (Homo sapiens) (UniProt Q01094). The experiment in a line: ATG_E2F_CIS: Attagene CIS-FACTORIAL HepG2 Assay for human E2F Transcription Factor 1 (AID 2282935). Particulars: HepG2 Attagene cis-reporter, E2F reporter RNA transcripts; actives raise or lower the signal. In a few lines: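 Liver-derived HepG2 cells expressing transfected promoter-driven reporter units received test chemical for 24 hours. Signal gains or losses were fitted bidirectionally against DMSO.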
Sequence of Transcription factor E2F1 (Homo sapiens) (Q01094 whole entry, looked up): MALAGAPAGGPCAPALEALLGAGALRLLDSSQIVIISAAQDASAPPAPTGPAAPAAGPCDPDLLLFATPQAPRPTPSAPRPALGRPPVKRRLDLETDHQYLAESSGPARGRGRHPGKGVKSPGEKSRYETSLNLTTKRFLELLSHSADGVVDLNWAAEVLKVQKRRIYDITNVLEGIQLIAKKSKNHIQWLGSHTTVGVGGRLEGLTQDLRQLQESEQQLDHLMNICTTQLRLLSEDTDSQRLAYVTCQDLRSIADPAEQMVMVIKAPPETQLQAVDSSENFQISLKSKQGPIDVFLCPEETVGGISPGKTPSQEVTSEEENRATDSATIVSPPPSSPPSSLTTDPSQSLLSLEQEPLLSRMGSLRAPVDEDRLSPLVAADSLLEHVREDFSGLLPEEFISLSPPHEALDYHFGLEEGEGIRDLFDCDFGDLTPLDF

Active and inactive are the calls of the source. How the source made its calls: active means hit-call score of the fitted dose curve at least 0.9, where 1 is the maximum; inactive means score below 0.9.

Sequence of Retinoic acid receptor alpha (Homo sapiens) (P10276 whole entry, looked up): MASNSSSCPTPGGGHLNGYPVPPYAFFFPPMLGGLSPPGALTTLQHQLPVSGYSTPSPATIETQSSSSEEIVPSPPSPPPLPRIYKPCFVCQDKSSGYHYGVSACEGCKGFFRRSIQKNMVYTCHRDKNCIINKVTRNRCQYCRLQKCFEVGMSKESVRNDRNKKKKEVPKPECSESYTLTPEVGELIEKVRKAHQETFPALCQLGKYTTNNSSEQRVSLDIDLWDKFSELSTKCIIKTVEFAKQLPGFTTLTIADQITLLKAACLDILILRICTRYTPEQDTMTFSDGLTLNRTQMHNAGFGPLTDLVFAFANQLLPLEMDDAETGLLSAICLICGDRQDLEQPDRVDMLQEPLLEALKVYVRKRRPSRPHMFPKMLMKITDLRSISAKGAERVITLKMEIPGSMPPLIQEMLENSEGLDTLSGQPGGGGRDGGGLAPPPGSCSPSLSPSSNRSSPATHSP
Sequence of Aryl hydrocarbon receptor (Homo sapiens) (P35869 whole entry, looked up): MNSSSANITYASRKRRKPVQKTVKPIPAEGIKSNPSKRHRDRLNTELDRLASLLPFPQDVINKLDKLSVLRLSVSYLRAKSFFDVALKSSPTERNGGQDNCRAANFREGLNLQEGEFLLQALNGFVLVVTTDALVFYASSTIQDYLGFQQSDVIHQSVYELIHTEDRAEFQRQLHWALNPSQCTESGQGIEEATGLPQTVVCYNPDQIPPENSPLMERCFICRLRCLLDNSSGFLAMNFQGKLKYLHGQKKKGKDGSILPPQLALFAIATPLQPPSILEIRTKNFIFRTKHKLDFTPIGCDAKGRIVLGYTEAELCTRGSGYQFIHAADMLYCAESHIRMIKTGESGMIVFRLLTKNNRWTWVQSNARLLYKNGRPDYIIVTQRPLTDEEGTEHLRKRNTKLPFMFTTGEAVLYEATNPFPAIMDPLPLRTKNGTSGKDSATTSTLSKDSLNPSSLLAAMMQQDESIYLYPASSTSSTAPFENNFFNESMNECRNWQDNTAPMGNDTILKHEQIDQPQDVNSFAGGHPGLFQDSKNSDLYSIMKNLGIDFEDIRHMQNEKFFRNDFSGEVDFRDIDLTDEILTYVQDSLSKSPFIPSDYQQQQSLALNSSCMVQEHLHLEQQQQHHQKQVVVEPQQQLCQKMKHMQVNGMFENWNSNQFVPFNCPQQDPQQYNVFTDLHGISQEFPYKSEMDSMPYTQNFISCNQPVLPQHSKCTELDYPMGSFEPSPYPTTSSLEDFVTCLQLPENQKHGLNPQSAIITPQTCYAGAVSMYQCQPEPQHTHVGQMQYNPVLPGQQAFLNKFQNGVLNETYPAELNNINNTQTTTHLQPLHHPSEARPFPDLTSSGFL
Sequence of CCAAT/enhancer-binding protein beta (Homo sapiens) (P17676 whole entry, looked up): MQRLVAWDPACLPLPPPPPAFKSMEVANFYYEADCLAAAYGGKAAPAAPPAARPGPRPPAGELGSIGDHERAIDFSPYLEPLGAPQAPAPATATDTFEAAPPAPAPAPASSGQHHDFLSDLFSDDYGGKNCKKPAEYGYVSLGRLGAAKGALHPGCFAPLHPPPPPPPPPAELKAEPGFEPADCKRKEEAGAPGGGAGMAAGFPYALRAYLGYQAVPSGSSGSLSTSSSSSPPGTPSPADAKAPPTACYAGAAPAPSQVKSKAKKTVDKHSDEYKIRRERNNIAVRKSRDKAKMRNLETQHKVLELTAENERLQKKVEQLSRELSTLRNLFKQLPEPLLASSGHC

Turning to `On1ccccc1=S`, the compound was called inactive in experiment [1], in experiment [2], in experiment [3], in experiment [4], in experiment [5] and in [6]. Further, the compound was called inactive in experiment [7], in [8], in experiment [9] and in experiment [10].
Take `Nc1cccc(N)c1`: the result in experiment [1], in experiment [2], in experiment [3], in [4], in experiment [5] and in experiment [6] was inactive. The call in experiment [7], in experiment [8], in [9] and in experiment [10] was inactive.
Regarding `CCOC(=O)c1ccc(C2CCC(NC[C@H](O)COc3ccc(O)c(NS(C)(=O)=O)c3)CC2)cc1` (some centres not stated), the AC50 – broadly, the concentration giving half of the maximal activity seen – in [1] was 51.8 µM (active); in experiment [2], 51.1 µM (active); in experiment [4], 60 µM (active); in experiment [6] it was 51.5 µM (active); in experiment [9] it was 51.4 µM (active). Further, the result in [3], in [5], in experiment [7], in experiment [8] and in experiment [10] was inactive.
As for `O=C(NS(=O)(=O)/C=C/c1ccccc1)c1ccc(F)cc1Cl`, the outcome in experiment [1], in experiment [2], in experiment [3], in experiment [4], in experiment [5] and in experiment [6] was inactive. For the same compound, the call in experiment [7], in [8], in experiment [9] and in experiment [10] was inactive.
For `CCOC(=O)COc1ccc2c(c1)CC(NCC(O)c1cccc(Cl)c1)CC2` (configuration not stated), the AC50 in [1] was 33 µM (active). Also, the result in [2], in experiment [3], in [4], in experiment [5], in experiment [6] and in experiment [7] was inactive. Also, the outcome in experiment [8] and in experiment [10] was inactive.
Take `CC1(C)C(=O)N(Br)C(=O)N1Br`: the compound was classed as inactive in experiment [1], in [2], in experiment [3], in [4], in experiment [6] and in [7]. For the same compound, the outcome in [8], in experiment [9] and in experiment [10] was inactive. Besides, in [5], the AC50 was 68.5 µM (active).
Regarding `CCCCC(CC)COC(=O)c1ccc(C(=O)OCC(CC)CCCC)cc1` (configuration not stated), the compound was classed as inactive in [1], in [2], in experiment [3], in experiment [4], in [6] and in experiment [7]. In addition, the outcome in [8], in [9] and in [10] was inactive. The AC50 in experiment [5] was 66 µM (active).
Regarding `CC[C@H]1OC(=O)[C@H](C)[C@@H](O[C@H]2C[C@@](C)(OC)[C@@H](O)[C@H](C)O2)[C@H](C)[C@@H](O[C@@H]2O[C@H](C)C[C@H](N(C)C)[C@H]2O)[C@](C)(O)C[C@@H](C)C(=O)[C@H](C)[C@@H](O)[C@]1(C)O`, the call in experiment [1], in experiment [2], in [3], in experiment [4], in [5] and in experiment [6] was inactive. For the same compound, the compound was called inactive in experiment [7], in [8], in experiment [9] and in experiment [10].
`C=CC(=C)CCC=C(C)C`: the call in experiment [1], in experiment [2], in experiment [3], in experiment [4], in experiment [6] and in experiment [7] was inactive. For the same compound, the result in experiment [8], in [9] and in [10] was inactive. For the same compound, the AC50 in [5] is 67.1 µM (active).
Regarding `CNS(=O)(=O)c1cc(C(=O)N2CCC(CCN3C4CCC3CC(n3c(C)nc5ccccc53)C4)(c3cccc(F)c3)CC2)c(Cl)cc1F` (configuration not stated), the compound was called inactive in experiment [1], in [2], in experiment [3], in experiment [5], in [6] and in [8]. The outcome in experiment [9] and in [10] was inactive. Also, the AC50 in [4] is 7.55 µM (active).
For the compound `O=C1CCCCCN1`, the outcome in experiment [1], in [2], in experiment [3], in [4], in experiment [5] and in experiment [6] was inactive. In addition, the outcome in experiment [8], in experiment [9] and in experiment [10] was inactive.
On to `O=C1CCC(N2C(=O)c3ccccc3C2=O)C(=O)N1` (configuration not stated), for which the outcome in experiment [1], in experiment [2], in experiment [3], in [4], in [5] and in [6] was inactive. The call in experiment [8], in experiment [9] and in experiment [10] was inactive.
As to `Cc1ccc(C)c(O)c1`, the compound was classed as inactive in [1], in experiment [2], in [3], in experiment [4], in [5] and in [6]. Moreover, the call in experiment [8], in experiment [9] and in [10] was inactive.
Consider `Cn1c(=O)c2c(ncn2C)n(C)c1=O`, for which the outcome in experiment [1], in experiment [2], in experiment [3], in [4], in [5] and in [6] was inactive. In addition, the result in experiment [8], in experiment [9] and in [10] was inactive.
With `CC(C)c1cccc(C(C)C)c1N1C(=O)c2ccc(O)cc2C1=O`, the AC50 was 56 µM (active) in [1], 12.1 µM (active) in experiment [4] and 24.1 µM (active) in experiment [6]. Further, the outcome in experiment [2], in [3], in experiment [5], in [7], in experiment [8] and in [10] was inactive.
Take `COC(=O)c1c(Cl)c(Cl)c(C(=O)OC)c(Cl)c1Cl`: the compound was called inactive in [1], in experiment [2], in experiment [3], in [4], in experiment [5] and in experiment [6]. Further, the call in experiment [7], in experiment [8] and in [10] was inactive.
As to `CCOCCO`, the call in [1], in experiment [2], in experiment [3], in [4], in experiment [5] and in experiment [6] was inactive. For the same compound, the call in experiment [7], in [8] and in [10] was inactive.
On to `C1N2CN3CN1CN(C2)C3`, for which the compound was called inactive in experiment [1], in [2], in experiment [3], in [4], in experiment [5] and in experiment [6]. Further, the call in [7], in experiment [8] and in experiment [10] was inactive.
Consider `COc1cccc(-c2ccc(/C=C\CN3CCCCCC3)cc2Cl)c1`, for which the compound was classed as inactive in experiment [1], in experiment [2], in experiment [3], in [4], in experiment [5] and in experiment [7]. Also, the result in experiment [10] was inactive. The values for the AC50 in [6] and in experiment [8] were 16.2 µM (active) and 17.4 µM (active), respectively.
On to `Fc1ccccc1[C@@H](F)COC1CCC(Nc2ncnc3[nH]ncc23)CC1` (some centres not stated), for which the AC50 in experiment [1] is 25.5 µM (active); in [3], 24.4 µM (active); in experiment [8], 24.6 µM (active); in experiment [10], 25.6 µM (active). For the same compound, the result in [2], in experiment [4], in [5], in experiment [6] and in experiment [7] was inactive.
On to `CN(C)c1ccc(Cc2ccc(N(C)C)cc2)cc1`, for which the compound was called inactive in experiment [1], in [2], in [4], in [5], in [7] and in experiment [10]. Also, the AC50 in experiment [3] is 70.4 µM (active); in experiment [6], 65 µM (active); in [8] it was 61.9 µM (active).
